Screening results deposited in PubChem BioAssay by The Scripps Research Institute Molecular Screening Center.
Shown are actives, neighbours in structure and some others; about 4.6% of the full set was active somewhere.
hcDAF-12 act: activates DAF-12 receptor from parasite H. contortus. HEK293 hcDAF-12 lit1-tk-luc reporter, luminescence; 0% DMSO, 100% Δ7-dafachronic acid. 370,000 tested, 1.4% active. activation, % at 6.8 µM;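 active = activation above the mean of all tested compounds plus 3 SD, cut at about 5.5% in these data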
DAX1 inh-1: NR0B1 (DAX1) inhibition. P51843. HEK293 Gal4-DAX1 luciferase reporter, luminescence. inhibition, % at 6.75 µM. 340,000 tested, 0.99% active;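 active = inhibition above the mean over all tested compounds plus 3 SD, cut at about 4.2% in these data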;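 also: inhibition shows as a rise in luminescence from relieved DAX1 repression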
Target sequence (P51843 207-470 limits assumed): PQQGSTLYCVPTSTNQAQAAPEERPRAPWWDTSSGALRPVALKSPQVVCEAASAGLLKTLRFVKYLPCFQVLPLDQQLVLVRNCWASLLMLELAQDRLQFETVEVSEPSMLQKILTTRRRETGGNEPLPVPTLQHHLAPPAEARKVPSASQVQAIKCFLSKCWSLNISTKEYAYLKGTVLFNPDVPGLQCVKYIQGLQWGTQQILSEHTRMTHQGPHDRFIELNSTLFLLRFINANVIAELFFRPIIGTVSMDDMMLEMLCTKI
DAX1 inh-2: blocks DAX1 repression of SF-1 activated StAR promoter. HEK293T StAR-luciferase reporter, SF-1/DAX-1 repression relief. inhibition, % at 6.8 µM. 370,000 tested, 1.1% active. AID 652010;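 active = inhibition above the mean over all tested compounds plus 3 SD, cut at about 3.6% in these data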;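 also: higher inhibition means more luminescence from relief of DAX-1 repression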
hgDAF12 agonist: activates the H. glycines DAF-12 receptor ligand-binding domain; HEK293 GAL4-hgDAF12 UAS-luciferase reporter, agonist luminescence; normalized to butyrate control; 370,000 tested, 1.8% active; AID 687014; activation, % at 6.8 µM;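 active = activation above a cutoff set at the mean of all screened compounds plus 3 SD, cut at about 10% in these data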
Wee1 stabilizer: human Wee1 degradation inhibition, primary screen; HeLa Luc-Wee1K328M stability, luciferase luminescence; 100% = proteasome inhibitor MG132 effect; reporter increase, % at 5 µM; 220,000 tested, 1.2% active;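 active = activation above the mean of all tested compounds plus 3 SD, set per screening run, cut at about 8.8% in these data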;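 also: cells exposed to compound for 20 h before luminescence read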
ssDAF12 agonist: S. stercoralis DAF-12 activation, primary screen. HEK293 ssDAF-12/GRIP1 lit1-tk-luc reporter, luminescence; % of 3 µM dafachronic acid response. activation, % at 6.8 µM. 370,000 tested, 1% active. AID 652126;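 active = activation above the mean over all tested compounds plus 3 SD, cut at about 0.9% in these data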
LXR ag: activates human LXR-beta, counter-screen for hcDAF-12 agonists; shares compounds with hcDAF-12 act; HEK293 Gal4-LXR tk-luc reporter, luminescence, 24 h; normalized: DMSO 0%, positive control 100%; activation, % at 6.8 µM; 3,400 tested, under 10 active;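 active = mean percent activation of the reporter above a cutoff set as the average over tested compounds plus their standard deviation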
Target sequence (P55055 whole entry, looked up, the tested form may be a part): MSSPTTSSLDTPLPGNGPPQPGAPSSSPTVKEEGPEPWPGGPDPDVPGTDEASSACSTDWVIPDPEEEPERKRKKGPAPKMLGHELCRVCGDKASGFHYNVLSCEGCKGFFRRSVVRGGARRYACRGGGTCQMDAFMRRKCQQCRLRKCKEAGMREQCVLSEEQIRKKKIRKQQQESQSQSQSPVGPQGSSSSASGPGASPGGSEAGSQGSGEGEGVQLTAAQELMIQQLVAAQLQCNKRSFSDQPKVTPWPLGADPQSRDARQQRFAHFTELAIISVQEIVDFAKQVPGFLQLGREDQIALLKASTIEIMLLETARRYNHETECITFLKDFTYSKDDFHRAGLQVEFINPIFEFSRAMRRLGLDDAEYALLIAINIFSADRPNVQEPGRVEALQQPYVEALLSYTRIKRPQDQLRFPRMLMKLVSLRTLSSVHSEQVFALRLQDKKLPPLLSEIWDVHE
hcDAF12 conf: hcDAF-12 agonism, confirmation assay. activation, % at 6.8 µM. HEK293 hcDAF-12 lit1-tk-luc reporter, luminescence; % of Δ7-dafachronic acid response. 3,400 tested, 61% active. AID 743032. shares compounds with hcDAF-12 act;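 active = mean activation across triplicate tests above the threshold derived from the earlier primary screen, cut at about 5.5% in these data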
Of the large screens only hits and unclear results are named; the others gave an inactive call (follow-up assays come after a bar, where shown).

C/C(=N\Nc1ccccc1[N+](=O)[O-])c1ccccc1O	hcDAF-12 act 6.9, DAX1 inh-1 4.4 (no result: Wee1 stabilizer) | LXR ag inactive | hcDAF12 conf 14
Cc1cc(C)c2c(c1)N[C@H](c1cccs1)[C@@H]1CCO[C@H]21	none
CC(C)C[C@@H](CN1CCC[C@H]1CN1C(=O)C(=O)NC[C@@H]1Cc1ccccc1)N1C[C@H](Cc2ccccc2)N(CC2CCCCCC2)C(=O)C1=O	none (no result: DAX1 inh-1, Wee1 stabilizer)
COC(=O)c1cc2c(s1)-c1ccccc1OC2	hcDAF-12 act 8.9 (no result: Wee1 stabilizer) | LXR ag inactive | hcDAF12 conf inactive
Cc1cc(OCc2ccc(C(=O)NN=C3CCCC3)cc2)ccc1Cl	hcDAF-12 act 9.9 | LXR ag inactive | hcDAF12 conf 9.4
OC(c1ccc(Cl)cc1)c1ncc(-c2cccc(C(F)(F)F)c2)[nH]1 (centres undefined)	none (no result: DAX1 inh-1, Wee1 stabilizer)
Cc1cccc(NC(=S)NNC(=O)c2ccco2)c1	none
COc1cc([N+](=O)[O-])ccc1N/C=C/C(=O)c1cccs1	hcDAF-12 act 17, hgDAF12 agonist 17, ssDAF12 agonist 2.3 | LXR ag inactive | hcDAF12 conf 16
CC(=O)c1c(C)nc(-c2ccc(Cl)cc2)nc1N	hcDAF-12 act 15, ssDAF12 agonist 1.6 | LXR ag inactive | hcDAF12 conf 7.3
Cc1cccc(NNC(=S)Nc2ccccc2)c1	hcDAF-12 act 11 (no result: Wee1 stabilizer) | LXR ag inactive | hcDAF12 conf inactive
O=C(Nc1nccs1)c1ccc(-c2ccccc2Cl)o1	hcDAF-12 act 6.7, hgDAF12 agonist 12, ssDAF12 agonist 2.4 | LXR ag inactive | hcDAF12 conf 6.2
CC(C)(C)c1ccc(C(=O)Nc2ccc(Cl)cc2)cc1	none
Cc1cc(-c2ccccc2)n2ncc(-c3ccccc3)c2n1	hcDAF-12 act 11, DAX1 inh-2 3.9 | LXR ag inactive | hcDAF12 conf 20
CCc1ccc(N2C=C(C(=O)OC)C(c3cccc4ccccc34)C(C#N)=C2N)cc1 (centres undefined)	none (no result: DAX1 inh-1, Wee1 stabilizer)
COc1ccc(OC)c(Nc2ccc(C(=O)O)cc2[N+](=O)[O-])c1	hcDAF-12 act 8.4 | LXR ag inactive | hcDAF12 conf inactive
NC(=O)c1c(NC(=O)c2ccccc2F)sc2c1CCCC2	hcDAF-12 act 9.0, DAX1 inh-1 5.4, hgDAF12 agonist 13 (no result: Wee1 stabilizer) | LXR ag inactive | hcDAF12 conf 7.3
O=C(NC1CCCCN(Cc2cccc(Cl)c2)C1=O)c1ccccn1 (centres undefined)	none (no result: DAX1 inh-1, Wee1 stabilizer)
Cc1cc(OC(C)CCN2CCC(C(O)(c3ccccc3)c3ccccc3)CC2)ccc1Br (centres undefined)	hcDAF-12 act 6.8 (no result: DAX1 inh-1, Wee1 stabilizer) | LXR ag inactive | hcDAF12 conf inactive
O=c1oc2c(O)cccc2cc1-c1nc2ccccc2[nH]1	hcDAF-12 act 8.1 (no result: Wee1 stabilizer) | LXR ag inactive | hcDAF12 conf inactive
C[C@@H](CO)N(CCc1cn(Cc2ccccc2)nn1)S(=O)(=O)c1ccccc1Br	none (no result: DAX1 inh-1, Wee1 stabilizer)
COc1ccc(Cl)cc1Nc1nc(Cl)nc(NCCO)n1	none (no result: Wee1 stabilizer)
O=[N+]([O-])c1cccc2ccc(/C=C/c3ccc(F)cc3)nc12	hcDAF-12 act 8.5, hgDAF12 agonist 14 | LXR ag inactive | hcDAF12 conf 6.0
O=C(O)COc1ccc2c(c1)O/C(=C\c1cccs1)C2=O	none
CN1CCN(C(=O)CNC(=O)c2cccs2)CC1	hcDAF-12 act 7.8 (no result: Wee1 stabilizer) | LXR ag inactive | hcDAF12 conf inactive
O=C(NCc1ccccc1)C(c1c(F)cccc1Cl)N(C(=O)c1csnn1)C1CC1 (centres undefined)	none (no result: Wee1 stabilizer)
CC(=O)Nc1ccc(N/C=C(\C=O)c2nc3ccccc3o2)cc1	hcDAF-12 act 6.7, ssDAF12 agonist 1.0 | LXR ag inactive | hcDAF12 conf 6.7
Cc1ccc(/C=N/Nc2nnc(Cl)c3ccccc23)cc1	hcDAF-12 act 11, ssDAF12 agonist 3.7 | LXR ag inactive | hcDAF12 conf 18
CCOC(=O)CNC(=O)CSc1nc(C)cc(C)c1C#N	none
COc1cc(NC(=O)c2cc(C)on2)c(OC)cc1Cl	none (no result: DAX1 inh-1, DAX1 inh-2, Wee1 stabilizer)
CC(=O)c1c(C)nc(-c2ccc(Cl)cc2)nc1N=CN(C)C	hcDAF-12 act 8.6, ssDAF12 agonist 1.0 | LXR ag inactive | hcDAF12 conf 8.6
Cc1noc(C)c1-c1ccc(C(=O)NCCN2CCOCC2)c2occc12	none (no result: DAX1 inh-1, Wee1 stabilizer)
COCO[C@@H]1CC(CO)=C[C@H]2OCO[C@H]21	none (no result: DAX1 inh-1, DAX1 inh-2, Wee1 stabilizer)
NC(=O)c1ccccc1OCc1nc2ccccc2s1	hcDAF-12 act 14, hgDAF12 agonist 13 (no result: Wee1 stabilizer) | LXR ag inactive | hcDAF12 conf 14
Cn1cc(CNC(=O)c2ccc3nc(Cc4ccccc4F)oc3c2)cn1	none (no result: Wee1 stabilizer)
Cn1c(SCC(=O)N2CC(=O)Nc3ccccc32)nnc1C(F)(F)F	none (no result: Wee1 stabilizer)
O=C(N/N=C/c1c[nH]c2ccccc12)c1sc2ccccc2c1Cl	hcDAF-12 act 9.1 | LXR ag inactive | hcDAF12 conf inactive
Cc1ccc(C(=O)COC(=O)c2cccs2)cc1	hcDAF-12 act 7.0, DAX1 inh-2 4.5 | LXR ag inactive | hcDAF12 conf inactive
O=C(O)c1cc(N/N=C/c2cccc3ccccc23)ccc1Cl	hcDAF-12 act 8.4 (no result: Wee1 stabilizer) | LXR ag inactive | hcDAF12 conf 8.2
c1ccc(N=Nc2ccc3cccccc2-3)cc1	hcDAF-12 act 9.1, ssDAF12 agonist 1.8 (no result: Wee1 stabilizer) | LXR ag inactive | hcDAF12 conf 10
CCN(CC)C(=O)N1CCc2ccccc21	hcDAF-12 act 6.7 | LXR ag inactive | hcDAF12 conf inactive
CCN(CC)S(=O)(=O)c1ccc(-c2nnc(SCC(=O)Nc3nc(C)cs3)o2)cc1	none
O=C1NC(=O)C(CC(=O)N(Cc2cccs2)C2(C(=O)NC3CCCC3)CCCCC2)N1 (centres undefined)	hcDAF-12 act 8.7 | LXR ag inactive | hcDAF12 conf inactive
Cc1ccc2nc3c(nc2c1)-c1ccccc1C3=O	hcDAF-12 act 11, ssDAF12 agonist 1.4 | LXR ag inactive | hcDAF12 conf 6.2
CNc1cnn(-c2ccc(C)cc2)c(=O)c1Cl	hcDAF-12 act 8.1 | LXR ag inactive | hcDAF12 conf 9.1
FC(F)(F)c1ccccc1Cc1c(-c2ccccc2)nc2ccc(Cl)cn12	none (no result: DAX1 inh-1, Wee1 stabilizer)
